Assay outcomes from PubChem.
Rows were chosen to be rich in hits. Some 2.4% of all compounds tested hit in one or more screens of this group.
Cruzain inh noDet: inhibitors of Trypanosoma cruzi cruzain without detergent; P25779; actives 2.3% (n = 200,000); purified cruzain, Z-FR-AMC fluorescence, no detergent; Potency, µM, inactives show max response, negative = inhibition, actives largely listed as inhibitors;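 also: plate controls were enzyme without inhibitor for no effect and buffer without enzyme for full effect; nearly all actives have a fitted effect of over 40% in size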
Target sequence (P25779 123-467 limits assumed): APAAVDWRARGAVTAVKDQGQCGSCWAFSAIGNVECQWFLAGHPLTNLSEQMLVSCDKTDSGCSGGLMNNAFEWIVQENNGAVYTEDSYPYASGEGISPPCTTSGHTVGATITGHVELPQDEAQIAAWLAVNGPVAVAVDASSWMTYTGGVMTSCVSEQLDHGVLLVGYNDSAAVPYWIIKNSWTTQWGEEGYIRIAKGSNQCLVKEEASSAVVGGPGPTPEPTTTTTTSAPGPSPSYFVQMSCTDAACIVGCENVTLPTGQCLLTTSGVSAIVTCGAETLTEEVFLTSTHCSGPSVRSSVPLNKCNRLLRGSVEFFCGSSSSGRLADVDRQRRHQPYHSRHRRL
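Detergent-free condition (0.00005% Triton X-100) in acetate buffer pH 5.5 with DTT. 1.5 nM enzyme and compound were pre-mixed 15 min, then 2 uM Z-FR-AMC substrate added; reaction progress from fluorescence change between first and third reads (60 s).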
Cruzain Triton: inhibitors of Trypanosoma cruzi cruzain with detergent. P25779. purified cruzain, Z-FR-AMC fluorescence, 0.01% Triton. Potency, µM, for inactives: max response, negative = inhibition, hits mostly inhibitors. actives 0.43% (n = 200,000);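 also: plate controls were neutral wells for no effect and buffer without enzyme for full effect; nearly all actives have a fitted effect of over 40% in size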
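Enzyme 1.5 nM, Z-FR-AMC 2 uM, NaOAc 100 mM pH 5.5, DTT 5 mM, Triton X-100 0.01%; 15 min RT compound preincubation; kinetic ex360/em450, 60 s delta.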
* = called active by the depositor; ? = inconclusive; ! = a repeat was not active. Calls follow the shape of the dose curve; as a rule, active = well fitted curve in the direction sought with a large enough effect; inconclusive = small, poorly fitted or top-dose-only effect, or another doubt; inactive = no such curve, though single readings can be large; an effect the other way counts as inactive or inconclusive. Potency is read from the fitted curve at half-maximal effect.

SMILES | Cruzain inh noDet | Cruzain Triton
Cc1cccc(-c2noc(CN(C(=O)c3ccccc3Cl)C(C)C)n2)c1 | 1% | -9%
C[C@]1(O)CC[C@H]2[C@@H]3[C@@H](O)CC4=CC(=O)CC[C@@]4(C)[C@H]3CC[C@]21C | 6% | 2%
CCNC(C)(C)[C@@H](SS)c1ccc(Br)cc1 | -12% | 2%
CCN(CC)S(=O)(=O)c1ccc(NC(=O)NCc2noc3ccc(C)cc23)cc1 | -4% | 0%
COc1cc2c(cc1NC(=O)/C=C/c1ccccc1)oc1ccccc12 | ? | 0%
COc1ccc(NC(=O)C2CCN(S(=O)(=O)c3ccc4c(c3)CCCC(=O)N4)CC2)cc1Cl | 1% | -3%
Cc1cc(C)cc(NC(=S)NCc2ccc3[nH]c4c(c3c2)CCCC4)c1 | 32µM* | -1%
C=C[C@@H](C1=CC(=O)C(OC)=C(OC)C1=O)c1ccccc1 | 16% | -3%
Cc1cc(C(=O)Cn2nc(C(=O)O)c3ccccc3c2=O)c(C)n1-c1ccc(F)cc1 | 25µM* | -9%
COc1ccc(CCNC(=O)Cn2c(=O)cc(C(F)(F)F)c3c(C)nn(C)c32)cc1OC | 6% | -1%
CC1=CC(C)(C)Nc2ccc(OC(=O)CN3C(=O)c4ccccc4C3=O)cc21 | 4% | -6%
COCCn1c(=O)c(-c2cccs2)nc2cnc(Oc3ccccc3)nc21 | 24% | 5%
Cc1ccc2nc(-c3ccc(NC(=O)COC(=O)c4ccc(Br)o4)cc3)sc2c1 | 13µM* | -1%
CC1CC(C)CN(c2ccc(-n3cnnn3)cc2[N+](=O)[O-])C1 (stereo not given) | 3% | -6%
O=C(Cn1cnc2c(cnn2-c2ccc(F)cc2)c1=O)NCC1CCCO1 (stereo not given) | -4% | 4%
CC(=O)Oc1ccc(C(=O)[C@H]2[C@H]3C(=O)N(c4cccc5ccccc45)C(=O)[C@H]3[C@@H]3C=CC=NN32)cc1 | 23% | -6%
CCn1c(C(=O)NCc2cc(Br)ccc2OC)cc2oc3ccccc3c21 | 32µM* | -5%
Clc1cccc(/C=N\Nc2nccs2)c1 | 16µM* | 25µM*
CC(C)C(c1nnnn1C1CCCC1)N1CCc2ccccc21 (stereo not given) | 2% | 0%
Cc1cccc(NC(=S)NNC(=O)COc2ccc(Cl)cc2Cl)c1 | ? | 0%
O=C(Nc1ccccc1N1CCN(C(=O)c2ccc(Cl)cc2)CC1)c1cc(Br)ccc1Cl | 7.9µM* | 4%
O=C(CSc1oc(-c2ccco2)nc1S(=O)(=O)c1ccc(Cl)cc1)Nc1ccc(F)cc1 | -14% | -14%
CCOC(=O)c1sc(NC(=O)CSc2nc3c(c(=O)n2-c2ccc(C)cc2)SCC3)c(C(=O)OCC)c1C | 6.3µM* | -8%
Cc1cccc(NC(=O)N2CCN3CCCCC3C2)c1C (stereo not given) | -4% | -1%
COc1cccc(-c2csc(N3CCN(Cc4ccccc4)CC3)n2)c1 | -24% | -10%
SMILES | Cruzain inh noDet | Cruzain Triton
N[C@H](Cc1ccccc1)c1nn[nH]n1 | 5% | -2%
COC(=O)[C@@]1(Cc2ccccc2-c2ccco2)C=C[C@H](C)[C@@H](c2ccccc2)N1C(=O)C(F)(F)F | 5% | -2%
CCOc1ccc(N2C(=O)C3C(C2=O)C3(c2ccccc2)c2ccccc2)cc1 (stereo not given) | -10% | -5%
O=C(CN1CCCN(Cc2ccc(F)cc2)S1(=O)=O)NCc1ccccc1Cl | 8% | -11%
CN(C)c1ccc(C(=C2C=CC(=[N+](C)C)C=C2)c2ccc(N(C)C)cc2)cc1 | 20µM*! | -21%
Cc1ccc(CNC(=O)c2sc3nc(-c4ccc(F)cc4)ccc3c2N)cc1 | -27% | -3%
O=C(NCCc1ccccc1)c1ccc(CSc2nc3ccncc3n2Cc2ccccc2F)cc1 | 17% | -8%
C/C(=N\NC(=O)c1ccc(Cl)cc1)c1ccc(Br)s1 | ? | 5%
Nc1cccc(N)c1 | ? | 11µM*
O=c1[nH]c2cc(Cl)ccc2c(O)c1-c1cccc(Oc2ccccc2)c1 | 3.2µM* | 5%
COc1ccc(C(=O)c2sc3nc(-c4ccccc4)ccc3c2N)cc1 | ? | -4%
CCOc1ccc2nc(NC(=S)NCc3ccccc3)sc2c1 | 25µM* | -3%
O=C(/C=C/c1ccccc1)NC(=S)NNC(=O)Cc1cccs1 | ? | 6%
Cn1c(CCNC(=O)C(C)(C)C)nc2ccccc21 | 4% | 4%
COc1cccc(-c2csc(N3CCN(C(=S)Nc4ccccc4)CC3)n2)c1 | ? | 4%
COc1cc(Cl)c(C)cc1NC(=O)CC1Oc2ccccc2NC1=O (stereo not given) | -1% | 0%
CCCSc1nc(-c2ccc(OC)cc2)cc(-c2ccccc2OC)c1C#N | -5% | 2%
O=S(=O)(c1ccccc1)N1CCC2(CCCN(c3ccncc3)C2)CC1 | 3% | 1%
Clc1ccccc1-c1nnc2sc(-c3ccc4c(c3)OCO4)nn12 | ? | -3%
CCOC(=O)c1cccc(NC(=O)CSc2nc3cc4ccccc4cc3[nH]2)c1 | ? | -7%
Cc1ccc(Cl)cc1NC(=O)/C(C#N)=C/c1c(C)n(Cc2ccccc2)c2ccccc12 | 3% | 0%
CC(C)c1ccc(/C=C(/C#N)c2nnc(NC(=O)c3ccccc3)s2)cc1 | 13µM* | -6%
CCSc1nnc(NC(=O)CN(C)S(=O)(=O)c2ccc(F)cc2)s1 | -10% | -2%
O=C1CN(C(=O)c2ccc(S(=O)(=O)N3CCCCC3)cc2)C(c2ccc(F)cc2)c2cc(Cl)ccc2N1 (stereo not given) | -17% | -5%
COc1cc(NC(=O)Cn2c(-c3ccccc3)cc(C(C)=O)c2C)cc(OC)c1 | 1% | -9%
SMILES | Cruzain inh noDet | Cruzain Triton
CN(C)c1ccc(/C=N/N=C2/NC(=O)/C(=C/c3ccc([N+](=O)[O-])cc3)S2)cc1 | 6.3µM* | -13%
CCOc1ccc(Nc2nnc(-n3nc(C)cc3C)c3ccccc23)cc1 | -22% | 0%
COc1cccc(Nc2nc(-c3ccc4c(c3)OCCO4)cs2)c1 | 25µM* | -1%
Cc1ccccc1CS(=O)(=O)c1nnc([C@H](CC(C)C)NC(=O)OC(C)(C)C)o1 | 25µM* | 13µM*
O=C(/C=C/c1cccc([N+](=O)[O-])c1)c1ccccc1 | 4% | -1%
O=C(O)CSc1nnc(-c2cccs2)n1-c1ccc(Cl)cc1 | -8% | -2%
O=C(Nc1cccc(NC(=O)c2ccc(-c3ccc(Br)cc3)o2)c1)c1ccccc1 | 5µM* | -12%
Cc1sc(NC(=O)Cc2ccc3c(c2)OCO3)nc1-c1ccc2c(c1)CCN2C(=O)c1ccccc1F | 7.9µM* | -1%
Nc1nc(-c2ccco2)nc(N2CCCCC2)n1 | -17% | -1%
Cc1ccc(NC(=O)CSC2=Nc3ccccc3C3=NC(Cc4ccccc4)C(=O)N23)cc1C (stereo not given) | -21% | -6%
CCN(CC)c1ccc(NC(=O)/C=C\c2ccccc2Cl)cc1 | 25µM* | -10%
CCOc1ccc(C2c3[nH]c4ccccc4c3CCN2C(=O)Cc2cccc(OCC)c2OCC)cc1 (stereo not given) | ? | 1%
Cc1cc(-c2nnc3sc(-c4ccc(Cl)cc4Cl)nn23)n[nH]1 | -11% | 8%
